# Rv3671c inh: inhibitors of M. tuberculosis serine protease Rv3671c | P9WHR9 | inhibition, % at 5.96 µM | 320,000 compounds, 0.048% hits | AID 2606; in the data active means inhibition above about 38%;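 further: extracellular domain of Rv3671c used as enzyme; 0% = enzyme with DMSO and 100% = no enzyme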
# Mtb UGM inh: Mtb UDP-galactopyranose mutase inhibition; P9WIQ1; purified UGM, fluorescence polarization probe displacement; inhibition, % at 10 µM; 320,000 compounds, 0.06% hits; AID 504406; in the data active means inhibition above about 10%, passing the limit was not always enough; inconclusive means no clear call, values can overlap the other calls
# Target sequence (P9WIQ1 whole entry, looked up): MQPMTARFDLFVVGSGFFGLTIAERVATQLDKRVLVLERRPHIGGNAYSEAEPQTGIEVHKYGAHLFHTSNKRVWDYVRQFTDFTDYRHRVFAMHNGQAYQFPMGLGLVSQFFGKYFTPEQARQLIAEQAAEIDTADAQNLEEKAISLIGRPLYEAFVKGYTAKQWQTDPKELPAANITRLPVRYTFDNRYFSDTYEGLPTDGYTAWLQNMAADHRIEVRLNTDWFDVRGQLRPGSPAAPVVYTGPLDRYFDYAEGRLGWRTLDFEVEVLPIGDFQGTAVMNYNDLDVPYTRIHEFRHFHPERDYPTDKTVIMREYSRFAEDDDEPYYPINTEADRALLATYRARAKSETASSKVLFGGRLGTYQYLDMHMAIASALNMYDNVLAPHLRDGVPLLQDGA
# RecA splice inh: blocks M. tuberculosis RecA intein splicing; P9WHJ3; cell-free RecA intein splicing, fluorescence; AID 2221; inhibition, % (test concentration not listed); 290,000 compounds, 0.75% hits; in the data active means inhibition above about 30%; inconclusive means no clear call, values can overlap the other calls;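 further: 0% = vehicle wells and 100% = reference inhibitor control wells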
# Mtb betalactam: beta-lactam sensitization of Mtb H37Rv; 330,000 compounds, 0.27% hits; M. tuberculosis H37Rv growth with meropenem, percent inhibition; AID 434955; inhibition, % at 25 µM; call rule not given here;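 further: growth measured after seven days incubation then overnight dye step; 0% = bacteria only wells and 100% = bacteria with antibiotic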
# SSB-PriA inh: inhibitors of Klebsiella pneumoniae PriA binding to SSB C-terminal tail; AlphaScreen SSBct-PriA binding, biotinylated peptide; inhibition, % at 33 µM; 430,000 compounds, 0.6% hits; in the data active means inhibition mostly above about 37%, no sharp cut-off; inactive means mostly below about 20%;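 further: plate controls were negative control peptide for no effect and reference peptide for full effect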
# * hit, by the source's call; i = inactive; ? = inconclusive; nt = no result shown; + = active, no number; ! = not active in a repeat. In the library only some 1.1% were active in any assay of this set; here they are far more common.
SMILES,Rv3671c inh,Mtb UGM inh,RecA splice inh,Mtb betalactam,SSB-PriA inh
CCN(c1ccccc1)S(=O)(=O)c1ccc(Cl)c(NC(=O)COC(=O)c2cc(O)c3ccccc3c2O)c1,-132.9,-1.3,80.3*,-2.5,nt
CN(C)c1ccnc(C(=O)O)c1,-11.3,2.9,nt,2.5,-19.0
CN1C(=O)CCc2cc(NC(=O)c3ccc(Br)o3)ccc21,nt,nt,nt,nt,10.0
Cc1ccc(OCCn2cnc(Cl)c2Cl)cc1,-6.2,-2.8,-3.3,-0.5,22.4
COc1cccc(NC(=O)N2CCC(NC(=O)c3ccco3)CC2)c1,-11.2,-2.2,nt,-4.3,-3.0
COCCN1CCCc2ccc(N)cc21,nt,nt,nt,nt,79.0*
Nc1cccc(Nc2ccccc2)c1,-2.5,-0.9,2.1,52.4,10.6
Nc1nc(SCC(=O)NCc2cccnc2)nc2sc3c(c12)CCCC3,nt,nt,nt,nt,-5.0
Cc1c(Cl)cccc1NC(=S)/C(=C(\[O-])c1ccc(Cl)s1)[n+]1ccccc1,-0.7,3.2,37.2*,-3.4,9.5
COc1ccc(C(CC(=O)O)c2cc(OC)c(OC)c(OC)c2)cc1OC (stereo unspecified),nt,nt,nt,nt,3.2
O=C(COc1ccc([N+](=O)[O-])cc1)Nc1nc(-c2ccccn2)cs1,-24.3,0.2,-2.4,91.0,31.2
CC(CC(=O)Nc1cc(C)ccn1)=NNC(=O)c1ccccc1C,nt,nt,nt,nt,-22.1
CC1CCC2C(=O)N(c3ccc(NC4CCN(Cc5ccccc5)CC4)c([N+](=O)[O-])c3)C(=O)C2C1 (stereo unspecified),-4.2,0.5,-0.5,1.2,43.5*
COc1ccccc1-c1coc2cc(OCc3ccc([N+](=O)[O-])cc3)ccc2c1=O,nt,nt,nt,nt,7.0
Cc1ccc(Nc2cc(C)nn2-c2nc(C)cc(C)n2)cc1,1.4,2.1,4.2,96.7,-5.1
CC1=NN(c2ccc(C(F)(F)F)cn2)C(=O)C1,-19.6,-0.8,-1.8,-2.2,44.8*
CCc1ccc(OC)c(S(=O)(=O)NCCc2ccc(N(C)C)cc2)c1,nt,nt,nt,nt,16.0
O=S(=O)(c1cccnc1)N1CCC(Oc2cnccn2)CC1,nt,nt,nt,nt,-2.0
CN(C)CCN(C(=O)c1ccccc1[N+](=O)[O-])c1nc2ccc(Br)cc2s1,nt,nt,nt,nt,47.0*
Cc1ccc(NC(=O)C2C3CCCCC32)cc1[N+](=O)[O-] (stereo unspecified),-4.4,0.6,-1.6,3.4,40.6*
COc1cc(C2C(C#N)=C(N)OC3=C2C(=O)CCC3)cc2c1OCO2 (stereo unspecified),1.3,1.1,0.0,0.4,1.1
O=C(NCc1nccc(N2CCOCC2)n1)c1ccco1,nt,nt,nt,nt,-15.0
O=C(O)CCC(=O)NNC(=O)CSc1nc2ccccc2[nH]1,nt,nt,nt,nt,-4.0
CCCCC(Sc1ccc2nnc(-c3ccccn3)n2n1)C(=O)O (stereo unspecified),nt,nt,nt,nt,94.0*
CCOc1ccc(C(=O)N2CCN(c3oc(/C=C/c4cccs4)nc3C#N)CC2)cc1,nt,nt,nt,nt,-10.0
SMILES,Rv3671c inh,Mtb UGM inh,RecA splice inh,Mtb betalactam,SSB-PriA inh
O=[N+]([O-])c1ccc(N2CCOCC2)c(S(=O)(=O)N2CCOCC2)c1,-8.5,-1.6,0.9,4.7,-10.1
CC(C)Cc1ccc([C@H](C)C(=O)O)cc1,-5.5,1.5,3.4,3.1,-6.3
CC(C)c1ccc(NC(=O)Nc2c[nH]c3ccccc23)cc1,nt,nt,nt,nt,39.0*
Cc1cccc(Nc2nc(N)c([N+](=O)[O-])c(N3CC(C)CC(C)C3)n2)c1 (stereo unspecified),-10.6,-1.1,7.2,14.1,50.1*
O=C(CN1C(=O)COc2ccccc21)Nc1ccc(Cl)cc1,nt,nt,nt,nt,52.5*
O=C1c2ccccc2C(=O)c2c1ccc(O)c2O,nt,nt,nt,nt,-3.0
O=C(/C=C/c1cccs1)NCCn1ccnc1-c1ncccn1,nt,nt,nt,nt,116.5*
CCOC(=O)C1CCCN(C(=O)CCc2csc3nc(-c4ccc(Cl)cc4)cn23)C1 (stereo unspecified),nt,nt,nt,nt,-2.0
Cc1cccc(-n2cnc(C(=O)NNC(=S)Nc3ccc(Cl)cc3)c2)n1,3.0,0.0,-1.9,-3.7,80.0*
Clc1cc2c(c3ncccc13)OCN(CCC1=CCCCC1)C2,nt,nt,nt,nt,95.0*
CC(CC(=O)Nc1cccnc1)=NNC(=O)COc1ccc(Cl)cc1Br,nt,nt,nt,nt,-9.7
CCN(CCCNC(=O)c1[nH]c(C)c(C(C)=O)c1C)c1cccc(C)c1,9.7,-1.9,-3.3,-5.3,40.1*
c1ccc2sc(N3CCOCC3)nc2c1,4.8,-1.2,-2.8,nt,-16.4
COc1ccc(-c2cc(N)n(S(=O)(=O)c3c(F)c(F)c(F)c(F)c3F)n2)cc1OC,-26.2,-1.0,97.3*,24.0,2.0
CCCCOc1ccc(C(=O)Nc2ccc3c(c2)N(CCOC)CCC3)cc1,nt,nt,nt,nt,22.0
COc1cc(OC)c(NC(=O)c2cc(-c3cc[nH]c3)n[nH]2)cc1Cl,nt,nt,nt,nt,29.0*
O=[N+]([O-])c1ccc(O)c(CSc2nnnn2-c2ccccc2)c1,-1.9,0.4,2.1,5.2,99.0*
c1ccc(-c2ccc(SCc3ccccn3)nn2)cc1,nt,nt,nt,nt,32.1
Cc1ccc2nc(N(CCCn3ccnc3)C(=O)C3COc4ccccc4O3)sc2c1 (stereo unspecified),nt,nt,nt,nt,35.0*
Oc1c(Br)cc(Br)cc1Oc1ccc(Br)cc1Br,-16.1,0.7,39.2*,-3.7,nt
COCc1ccc(O)c2ncccc12,8.0,-2.7,2.2,100.3,94.1*
O=C(c1cccs1)N1N=C(c2ccccc2)CC1c1ccc2nccnc2c1 (stereo unspecified),nt,nt,nt,nt,37.0*
O=C(Cn1ncc(Cl)c(Cl)c1=O)c1ccc(Cl)cc1,-4.7,1.5,13.3,89.6,2.2
Cc1cccc(-n2cc(CN(C)Cc3nccn3C)c(-c3cccc(F)c3)n2)c1,-2.8,0.4,10.3,99.2,39.1*
CCCN1CCCc2cc(CCNC(=O)COc3ccc(F)cc3)ccc21,nt,nt,nt,nt,78.0*
SMILES,Rv3671c inh,Mtb UGM inh,RecA splice inh,Mtb betalactam,SSB-PriA inh
c1ccc(-c2cn(C[C@H]3CC[C@H](Cn4cc(-c5ccccn5)nn4)O3)nn2)nc1,-1.5,1.9,-0.8,-5.6,109.1*
Cc1ccc2nc(N3CCN(CCO)CC3)nc(-c3ccccc3)c2c1,-3.3,-1.9,-269.1,6.7,38.0*!
CC(=NNC(=O)CC1C(=O)NN=C1C)c1cccc([N+](=O)[O-])c1 (stereo unspecified),nt,nt,nt,nt,-9.3
COc1cc(C=NNC(=O)c2cncc(Br)c2)cc([N+](=O)[O-])c1O,nt,nt,nt,nt,1.8
O=C(O)c1cc(Cl)ccn1,nt,nt,nt,nt,67.9*
Cc1ccc(OCC(=O)N2C3CCC2CC(S(=O)(=O)c2ccccc2)C3)cc1 (stereo unspecified),nt,nt,nt,nt,79.0*
Cc1cc2cc(CNC(=S)NCc3ccccc3)ccc2[nH]1,nt,nt,nt,nt,47.2
COCCCNC(=O)Cn1cc(/C=C2\C(=O)NC(=O)N(c3ccccc3F)C2=O)c2ccccc21,1.5,22.7*,2.7,7.6,-1.3
Cc1ccc(O)c(N=Nc2ccc(S(=O)(=O)N3CCOCC3)cc2)c1,3.7,0.0,-2.4,2.4,39.0*
Cc1c(C)c2c(C)[nH]nc2oc1=O,2.1,-1.7,2.2,-10.2,-6.7
COc1ccc(CN2C(=O)C(Cc3ccccc3)Nc3ncnc(N4CCc5ccccc5C4)c32)cc1 (stereo unspecified),-7.5,2.4,34.7*,4.6,nt
O=C(c1ccc(F)cc1Cl)N1CCC(Cn2cccn2)CC1,nt,nt,nt,nt,37.0*
Cn1ccnc1C(O)c1ccccc1 (stereo unspecified),0.8,-1.2,-4.4,0.3,-16.0
CN(C1CCCCC1)S(=O)(=O)c1ccc(C(=O)Nc2nc(-c3ccccn3)cs2)cc1,nt,nt,nt,nt,14.2
CC(=O)c1cccc(NC(=O)c2c[nH]c3ccc(F)cc3c2=O)c1,nt,nt,nt,nt,0.0
Nc1ccccc1N=Nc1ccccc1N,-14.8,2.4,12.1,93.9,82.9*

# Compound activity as filed in PubChem.
